PubChem BioAssay (NCI)
The panel holds about 83,000 compounds, 20% with a hit somewhere; the sample as a whole holds those more often.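 Growth was measured after 48 h exposure to one concentration of compound in 96-well plates. Values under 10 count as active.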 Active and inactive are the calls of the source.

What was measured:
Assay in all cases: NCI-60 one-dose screen, 48 h (100 = growth as untreated, 0 = no growth, -100 = all killed)
Conditions in all cases: 10 µM unless noted
[1] = tested on: RPMI-8226 leukemia
[2] = tested on: OVCAR-8 ovarian
[3] = tested on: OVCAR-5 ovarian
[4] = tested on: OVCAR-4 ovarian
[5] = tested on: SK-OV-3 ovarian
[6] = tested on: IGROV1 ovarian
[7] = tested on: OVCAR-3 ovarian
[8] = tested on: HS 578T breast
[9] = tested on: NCI/ADR-RES ovarian
[10] = tested on: T-47D breast
[11] = tested on: BT-549 breast
[12] = tested on: MDA-MB-435 melanoma
[13] = tested on: SW-620 colon
[14] = tested on: MCF7 breast
[15] = tested on: HCT-116 colon
[16] = tested on: HCC-2998 colon
[17] = tested on: KM12 colon

| SMILES | growth [1] | growth [2] | growth [3] | growth [4] | growth [5] | growth [6] | growth [7] | growth [8] | growth [9] | growth [10] | growth [11] | growth [12] | growth [13] | growth [14] | growth [15] | growth [16] | growth [17] |
| --- | --- | --- | --- | --- | --- | --- | --- | --- | --- | --- | --- | --- | --- | --- | --- | --- | --- |
| CS(=O)c1cccc(-c2ccc3nc(N)n(-c4ccc(C(F)(F)F)cc4)c(=O)c3c2)c1 (configuration not stated) | 97.4% (inactive) | 96.3% (inactive) | 100% (inactive) | 100% (inactive) | 102% (inactive) | 102% (inactive) | 101% (inactive) | 88.4% (inactive) | 103% (inactive) | 77.1% (inactive) | 99.4% (inactive) | 105% (inactive) | 103% (inactive) | 104% (inactive) | 100% (inactive) | 106% (inactive) | 98.5% (inactive) |
| COCN1CCC2N(COC)CCC3N(COC)CCC1N23 (configuration not stated) | 118% (inactive) | 99% (inactive) | 103% (inactive) | 110% (inactive) | 101% (inactive) | 126% (inactive) | 116% (inactive) | 124% (inactive) | 108% (inactive) | 99.6% (inactive) | 108% (inactive) | 110% (inactive) | 114% (inactive) | 99.4% (inactive) | 101% (inactive) | 100% (inactive) | 106% (inactive) |
| C=C1C(=O)O[C@H]2[C@H]1CC/C(COC(=O)C(=O)c1c[nH]c3ccc(OC)cc13)=C\CC[C@@]1(C)O[C@@H]21 | -35.6% (active) | -24.6% (active) | -30.6% (active) | -12% (active) | 15.8% (inactive) | -73% (active) | -74.6% (active) | 2.01% (active) | 7.22% (active) | -54.5% (active) | -63.7% (active) | -85.3% (active) | -61.4% (active) | -30.1% (active) | -97.3% (active) | -81.9% (active) | -71.2% (active) |
| CSc1n(Cc2ccc3ccccc3c2)c(C)c[n+]1Cc1ccc2ccccc2c1 | -38.3% (active) | -3.48% (active) | 6.94% (active) | -7.94% (active) | 5.34% (active) | -55.6% (active) | -41.9% (active) | -23.3% (active) | 78.4% (inactive) | 0.45% (active) | -23.4% (active) | -66.2% (active) | 0.772% (active) | -62.8% (active) | -0.907% (active) | -91.1% (active) | -82.5% (active) |
| CN(c1ccccc1)c1ccc2c(c1)OCCC21CC1Nc1cnccc1C(=O)O (configuration not stated) | 82.6% (inactive) | 54.9% (inactive) | 96.2% (inactive) | 75.3% (inactive) | 69.1% (inactive) | 75.1% (inactive) | 77.1% (inactive) | 80.8% (inactive) | 73.8% (inactive) | 72.6% (inactive) | 64.8% (inactive) | 82.6% (inactive) | 80.2% (inactive) | 65.8% (inactive) | 33% (inactive) | 68.2% (inactive) | 64.2% (inactive) |
| CCCCC1CCCCN1C(=O)OCC (configuration not stated) | 118% (inactive) | 106% (inactive) | 98.4% (inactive) | 112% (inactive) | 99.1% (inactive) | 112% (inactive) | 112% (inactive) | 116% (inactive) | 113% (inactive) | 89.2% (inactive) | 73.9% (inactive) | 111% (inactive) | 106% (inactive) | 107% (inactive) | 94% (inactive) | 101% (inactive) | 123% (inactive) |
| O=c1cc(-c2ccc(Cl)cc2)[nH]c2ccccc12 | 71.5% (inactive) | 102% (inactive) | 91.7% (inactive) | 92.1% (inactive) | 90.4% (inactive) | 81.7% (inactive) | 81.7% (inactive) | 106% (inactive) | 62.2% (inactive) | 87.2% (inactive) | 101% (inactive) | 5.74% (active) | 56.9% (inactive) | 49.9% (inactive) | 73.2% (inactive) | 76.7% (inactive) | 43.7% (inactive) |
| NC(=O)c1ccc[n+]([C@@H]2O[C@H](COP(=O)([O-])OP(=O)(O)OC[C@H]3O[C@@H](n4cnc5c(N)ncnc54)[C@H](O)[C@@H]3O)[C@@H](O)[C@H]2O)c1 | 97.6% (inactive) | 96.8% (inactive) | 107% (inactive) | 106% (inactive) | 113% (inactive) | 109% (inactive) | 107% (inactive) | 107% (inactive) | 99.2% (inactive) | 114% (inactive) | 95.9% (inactive) | 104% (inactive) | 107% (inactive) | 102% (inactive) | 94.7% (inactive) | 100% (inactive) | 101% (inactive) |
| Nc1n[nH]c(-c2cc(Cl)ccc2O)c1-c1ccccc1 | 91.1% (inactive) | 91% (inactive) | 67.4% (inactive) | 86.3% (inactive) | 96.7% (inactive) | 96% (inactive) | 107% (inactive) | 85.3% (inactive) | 79.3% (inactive) | 85.3% (inactive) | 112% (inactive) | 93.6% (inactive) | 102% (inactive) | 92.7% (inactive) | 85.1% (inactive) | 86.5% (inactive) | 64.2% (inactive) |
| COc1ccc(OC)c(-c2c(C#N)c(-c3ccc(Cl)cc3)nc3c2c(-c2ccccc2)nn3-c2ccccc2)c1 | 95.8% (inactive) | 101% (inactive) | 101% (inactive) | 102% (inactive) | 100% (inactive) | 108% (inactive) | 107% (inactive) | 100% (inactive) | 99.6% (inactive) | 90.3% (inactive) | 101% (inactive) | 103% (inactive) | 98.6% (inactive) | 90.7% (inactive) | 93.8% (inactive) | 108% (inactive) | 99.2% (inactive) |
| COc1cc(C2CC(=O)Nc3c2c(C)nn3-c2nc3ccccc3[nH]2)c(OC)c2c1OCO2 (configuration not stated) | 60.1% (inactive) | 67.9% (inactive) | 105% (inactive) | 76% (inactive) | 81.7% (inactive) | 63.1% (inactive) | 68.8% (inactive) | 53.1% (inactive) | 63.2% (inactive) | 67.2% (inactive) | 76% (inactive) | -20.2% (active) | 47.1% (inactive) | 45.3% (inactive) | 61.6% (inactive) | 97.5% (inactive) | 52.1% (inactive) |
| Cc1ccc(C(=O)CSc2nc(-c3ccc(Br)cc3)c(C#N)c(=O)[nH]2)cc1 | 101% (inactive) | 88.8% (inactive) | 105% (inactive) | 85.9% (inactive) | 104% (inactive) | 99.3% (inactive) | 99.7% (inactive) | 93% (inactive) | 97.5% (inactive) | 93% (inactive) | 94% (inactive) | 93.2% (inactive) | 92.2% (inactive) | 101% (inactive) | 95.9% (inactive) | 101% (inactive) | 97.4% (inactive) |
| c1c[nH]c(CNC2CCCCC2)c1 | 103% (inactive) | 102% (inactive) | 101% (inactive) | 111% (inactive) | 102% (inactive) | 107% (inactive) | 98.1% (inactive) | 102% (inactive) | 99.1% (inactive) | 105% (inactive) | 105% (inactive) | 115% (inactive) | 102% (inactive) | 103% (inactive) | 103% (inactive) | 109% (inactive) | 98.2% (inactive) |
| CCN(CC)c1ccc2nc3c4ccccc4c(=NC(=O)c4ccccc4-c4c5ccc(N(CC)CC)cc5[o+]c5cc(N(CC)CC)ccc45)cc-3oc2c1 | 1.89% (active) | 43.8% (inactive) | 73% (inactive) | -47.4% (active) | 78.9% (inactive) | -66.6% (active) | -50.1% (active) | 63.3% (inactive) | 51.5% (inactive) | 63.6% (inactive) | 60.1% (inactive) | -86.2% (active) | -38.7% (active) | -87.6% (active) | -26.8% (active) | 15.9% (inactive) | -3% (active) |
| COc1cc(C2NC(=O)c3ccccc3N2)ccc1OCCCCCOc1c(OC)cc(C2=NOC(c3cc(OC)c(OC)c(OC)c3)C2)cc1OC (configuration not stated) | -22.2% (active) | 88.2% (inactive) | 103% (inactive) | 28.8% (inactive) | 93.8% (inactive) | 15.2% (inactive) | 78.6% (inactive) | 102% (inactive) | 65% (inactive) | 39.8% (inactive) | 1.13% (active) | 23.3% (inactive) | 92.8% (inactive) | 32.3% (inactive) | 60% (inactive) | 80.5% (inactive) | 91.2% (inactive) |
| C=CCSc1nc2ccccc2cc1/C=N/O | 86.7% (inactive) | 89.6% (inactive) | 78.6% (inactive) | 107% (inactive) | 68.2% (inactive) | 74.1% (inactive) | 92.1% (inactive) | 72.2% (inactive) | 97.2% (inactive) | 67.6% (inactive) | 85.6% (inactive) | 95.1% (inactive) | 87% (inactive) | 78% (inactive) | 78.8% (inactive) | 93.9% (inactive) | 89.5% (inactive) |
